Screening results as filed in PubChem.
Compounds with a hit are over-represented: about 0.53% of the library has one in this group of screens.
TcdB inh – TcdB glycohydrolase inhibition; AID 652162; TcdB glycohydrolase enzymatic assay, plate reader; 350,000 compounds, 0.24% hits; inhibition, % at 9.99 µM; P18177; in the data active means inhibition above about 10%
Target sequence (P18177 whole entry, looked up): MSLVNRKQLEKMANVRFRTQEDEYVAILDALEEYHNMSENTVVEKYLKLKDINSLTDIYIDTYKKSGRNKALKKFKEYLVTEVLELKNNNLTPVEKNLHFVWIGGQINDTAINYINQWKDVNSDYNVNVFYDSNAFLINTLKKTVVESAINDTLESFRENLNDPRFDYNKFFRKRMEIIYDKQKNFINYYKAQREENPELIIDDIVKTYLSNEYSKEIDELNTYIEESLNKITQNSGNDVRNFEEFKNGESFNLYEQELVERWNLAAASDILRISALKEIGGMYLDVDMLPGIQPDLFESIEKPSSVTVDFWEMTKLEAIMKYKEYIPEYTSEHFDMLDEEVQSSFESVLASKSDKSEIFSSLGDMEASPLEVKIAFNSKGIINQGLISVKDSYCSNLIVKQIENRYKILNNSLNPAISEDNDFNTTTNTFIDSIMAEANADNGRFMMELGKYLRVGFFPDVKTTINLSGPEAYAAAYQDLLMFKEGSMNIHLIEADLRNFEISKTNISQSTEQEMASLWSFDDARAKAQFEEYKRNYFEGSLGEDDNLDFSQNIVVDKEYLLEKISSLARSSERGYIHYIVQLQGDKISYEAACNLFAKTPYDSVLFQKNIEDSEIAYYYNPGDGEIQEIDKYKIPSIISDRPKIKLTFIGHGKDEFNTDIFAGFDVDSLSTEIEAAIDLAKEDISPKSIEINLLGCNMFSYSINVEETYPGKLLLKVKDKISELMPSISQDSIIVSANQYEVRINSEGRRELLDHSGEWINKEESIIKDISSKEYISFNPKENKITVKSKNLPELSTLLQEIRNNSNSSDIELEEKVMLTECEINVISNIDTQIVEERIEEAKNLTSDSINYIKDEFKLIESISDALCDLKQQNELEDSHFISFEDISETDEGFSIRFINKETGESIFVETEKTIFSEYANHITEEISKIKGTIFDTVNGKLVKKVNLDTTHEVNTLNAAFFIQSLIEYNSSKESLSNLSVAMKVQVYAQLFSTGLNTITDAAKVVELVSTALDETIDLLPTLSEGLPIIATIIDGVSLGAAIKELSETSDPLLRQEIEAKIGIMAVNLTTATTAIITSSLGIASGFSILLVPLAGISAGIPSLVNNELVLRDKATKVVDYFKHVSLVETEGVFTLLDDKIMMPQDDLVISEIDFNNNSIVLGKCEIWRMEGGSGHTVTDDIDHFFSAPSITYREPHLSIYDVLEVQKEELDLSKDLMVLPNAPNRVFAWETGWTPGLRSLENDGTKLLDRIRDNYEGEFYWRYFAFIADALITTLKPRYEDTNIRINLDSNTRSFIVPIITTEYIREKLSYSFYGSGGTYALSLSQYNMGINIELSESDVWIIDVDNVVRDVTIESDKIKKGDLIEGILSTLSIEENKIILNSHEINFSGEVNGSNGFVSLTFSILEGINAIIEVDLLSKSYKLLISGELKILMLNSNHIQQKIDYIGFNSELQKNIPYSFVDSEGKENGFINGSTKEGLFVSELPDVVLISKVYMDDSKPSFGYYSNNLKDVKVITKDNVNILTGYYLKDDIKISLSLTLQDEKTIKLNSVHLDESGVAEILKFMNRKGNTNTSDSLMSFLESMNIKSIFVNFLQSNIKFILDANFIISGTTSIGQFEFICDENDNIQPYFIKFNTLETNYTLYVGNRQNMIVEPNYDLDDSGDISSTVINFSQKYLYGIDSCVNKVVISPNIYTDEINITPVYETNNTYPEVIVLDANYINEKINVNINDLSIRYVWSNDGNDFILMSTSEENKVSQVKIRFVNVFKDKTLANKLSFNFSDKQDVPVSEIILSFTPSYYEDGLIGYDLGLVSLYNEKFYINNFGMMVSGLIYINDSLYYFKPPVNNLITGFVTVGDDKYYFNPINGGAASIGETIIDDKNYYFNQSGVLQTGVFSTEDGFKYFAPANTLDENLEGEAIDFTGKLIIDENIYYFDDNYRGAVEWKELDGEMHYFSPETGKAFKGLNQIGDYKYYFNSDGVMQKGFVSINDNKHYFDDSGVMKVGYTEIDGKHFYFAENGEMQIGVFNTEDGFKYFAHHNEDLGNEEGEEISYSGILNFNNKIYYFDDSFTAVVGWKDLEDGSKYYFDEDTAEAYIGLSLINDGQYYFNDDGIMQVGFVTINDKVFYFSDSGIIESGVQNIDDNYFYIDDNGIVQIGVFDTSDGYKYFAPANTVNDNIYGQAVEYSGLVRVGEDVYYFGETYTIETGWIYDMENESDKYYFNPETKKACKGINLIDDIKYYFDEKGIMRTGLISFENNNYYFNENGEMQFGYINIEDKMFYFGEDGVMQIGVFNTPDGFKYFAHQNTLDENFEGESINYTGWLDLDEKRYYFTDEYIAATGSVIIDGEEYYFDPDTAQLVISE
Yp Topo-I inh – inhibitors of Yersinia pestis topoisomerase I; Y. pestis Topo-I cleavage product accumulation, plate reader; activity, % at 10 µM; 360,000 compounds, 0.064% hits; AID 504884; in the data active means activity above about 50%, passing the limit was not always enough; inconclusive means no clear call, values can overlap the other calls
PrP UTR inh – inhibition of PrP 5' UTR reporter expression | cell-based PrP 5' UTR mRNA reporter, plate reader | inhibition, % (test concentration not listed) | 340,000 compounds, 0.35% hits | AID 488862; in the data active means inhibition above about 52%
Mtb BioA inh – BioA (M. tuberculosis) enzyme inhibition | purified M. tuberculosis BioA enzyme, plate reader | 360,000 compounds, 0.096% hits | inhibition, % at 9.99 µM; in the data active means inhibition above about 40%; inconclusive means no clear call, values can overlap the other calls
PrP 5UTR single – prion 5' UTR mRNA inhibition, cherry-pick retest. shares compounds with PrP UTR inh. cell-based prion protein 5' UTR reporter, plate reader. inhibition, % at 2.5 µM. 1,100 compounds, 48% hits; in the data active means inhibition above about 54%; inconclusive means no clear call, values can overlap the other calls
Of the large screens only hits and unclear results are named; the others gave an inactive call (follow-up assays come after a bar, where shown).

Cc1nc2c(ccc3c([N+](=O)[O-])cccc32)c(C)c1C	PrP UTR inh 71 | PrP 5UTR single inactive
CC(C)=CCC[C@](C)(O)C1CC[C@]2(C)C1C(O)CC1[C@@]3(C)CCC(O)C(C)(C)C3C(O[C@@H]3OC(CO)C(O)C(O)C3O[C@@H]3OC(C)C(O)C(O)C3O)C[C@]12C (some centres not stated)	none
CN1C2CCC1/C(=C/c1ccccn1)C(=O)/C2=C\c1ccccn1	PrP UTR inh 78 | PrP 5UTR single 91
CN(C)c1ccc(NC(=S)c2ccccn2)cc1	PrP UTR inh 83 | PrP 5UTR single 80
O=C(N[C@@H]1CC[C@@H](CCNC(=O)c2cnccn2)O[C@@H]1CO)c1ccc2c(c1)OCO2	none (no result: Yp Topo-I inh, PrP UTR inh)
O=C(C[C@@H]1C=C[C@H](NC(=O)C2CC2)[C@@H](CO)O1)NC1CCC1	none (no result: Yp Topo-I inh, PrP UTR inh)
Cc1ccc2c(c1)sc(=NC(=O)c1cccs1)n2C	Yp Topo-I inh inconclusive, PrP UTR inh 65 (no result: Mtb BioA inh) | PrP 5UTR single inactive
COC(=O)C1CCN(c2cc(=O)n(-c3ccc(OC)cc3)c(=O)[nH]2)CC1	PrP UTR inh 67.7 | PrP 5UTR single inactive
CN(CC(=O)Nc1cccc(F)c1)CC(=O)N(C)CC(=O)Nc1ccccc1Br	PrP UTR inh 90.9 | PrP 5UTR single inactive
CC1CCCN(c2ncnc3c2cnn3-c2ccc(Cl)cc2)C1 (configuration not stated)	PrP UTR inh 88 | PrP 5UTR single 84
CCN1C(=O)[C@H]2[C@H]3CN=C(SCc4ccccc4)N3[C@@](Cc3ccccc3)(C(=O)OC)[C@H]2C1=O	none
COc1ccc(NC(=O)N(C)C[C@H]2Oc3ccc(NC(=O)Nc4ccc(C(F)(F)F)cc4)cc3C(=O)N([C@H](C)CO)C[C@@H]2C)cc1	PrP UTR inh 65 | PrP 5UTR single inactive
Cc1ccc(C(=O)Nc2ccc3c(c2)OCCO3)c(C)c1	PrP UTR inh 71 | PrP 5UTR single inconclusive
NC1=C(Cl)C(=O)c2ccc(S(N)(=O)=O)cc2C1=O	PrP UTR inh 96 | PrP 5UTR single 96
C=CCN1Cc2ccccc2C[C@@]2(COC(c3ccc(OCCCO)cc3)=N2)C1=O	none (no result: Yp Topo-I inh, PrP UTR inh)
COc1ccc(S(=O)(=O)Nc2ccc3c(c2)C(=O)N([C@@H](C)CO)C[C@@H](C)[C@@H](CN(C)Cc2ccc4c(c2)OCO4)OCCCC[C@H](C)O3)cc1	none (no result: Yp Topo-I inh, PrP UTR inh)
CCCCOCC(O)CCc1n[nH]c(=S)n1-c1ccccc1 (configuration not stated)	PrP UTR inh 80 (no result: Mtb BioA inh) | PrP 5UTR single inactive
CC(C)C(=O)Nc1ccc(COc2ccccc2CN(Cc2ccccc2)C(=O)OC(C)(C)C)cc1	none
O=[N+]([O-])c1cccc(C=NNc2ccc3ccccc3n2)c1O	PrP UTR inh 56 (no result: Mtb BioA inh) | PrP 5UTR single inactive
COc1cc(OC)cc(-c2cc3nc(C)c(CCC(=O)O)c(C)n3n2)c1	PrP UTR inh 54 | PrP 5UTR single 57
COC(=O)Cc1c(O)ccn(Cc2ccc(OC)c(OC)c2)c1=O	PrP UTR inh 63 | PrP 5UTR single inactive
C[C@@H]1CCCCO[C@@H](CN(C)Cc2ccc3c(c2)OCO3)[C@H](C)CN([C@@H](C)CO)C(=O)c2cc(NC(=O)Nc3cccc4ccccc34)ccc2O1	none (no result: TcdB inh, Yp Topo-I inh, PrP UTR inh)
CC(=O)OCC(=O)[C@H]1CC[C@H]2[C@@H]3CCC4=CC(=O)CC[C@]4(C)[C@H]3CC[C@]12C	none
C[C@H](CO)N1C[C@H](C)[C@H](CN(C)S(=O)(=O)c2ccc(F)cc2)Oc2ccc(NC(=O)c3ccncc3)cc2CC1=O	none (no result: Yp Topo-I inh, PrP UTR inh)
COC(=O)c1c(N)sc(C(=O)NCCc2ccccc2)c1C	PrP UTR inh 70 | PrP 5UTR single 64
Cc1nc2ccccc2c(=O)n1-c1ccc(Cl)cc1[N+](=O)[O-]	PrP UTR inh 80 (no result: Mtb BioA inh) | PrP 5UTR single inactive
CS(=O)(=O)Nc1ccccc1C(=O)NCC1(N2CCCCC2)CCCCC1	PrP UTR inh 67 (no result: Mtb BioA inh) | PrP 5UTR single inactive
COc1cccc(/C=N/Nc2ccc(C(=O)O)cc2)c1O	PrP UTR inh 88 (no result: Mtb BioA inh) | PrP 5UTR single 90
CNC(=O)COC(=O)/C=C/c1cccc(F)c1	PrP UTR inh 58 | PrP 5UTR single inactive
C[C@H](CO)N1C[C@H](C)[C@@H](CN(C)S(=O)(=O)c2cn(C)cn2)Oc2ccc(NC(=O)CCC(F)(F)F)cc2C1=O	none (no result: Yp Topo-I inh, PrP UTR inh)
Cc1ccc(S(=O)(=O)NCCC(=O)N2CC(C)OC(C)C2)cc1 (configuration not stated)	PrP UTR inh 75 | PrP 5UTR single inactive
O=C(CCCc1ccccc1)c1ccc2c(c1)OCCO2	PrP UTR inh 83 | PrP 5UTR single 89
Cc1cc(C)cc(N(CC(=O)N2CCc3ccccc32)S(=O)(=O)c2c(C)noc2C)c1	none
O=C(Nc1ccccn1)c1ccc(C(=O)c2ccccc2)cc1	none
Cc1noc(C)c1NC(=O)N(C)C[C@H]1Oc2c(NC(=O)NC3CCCCC3)cccc2C(=O)N([C@@H](C)CO)C[C@H]1C	none (no result: Yp Topo-I inh, PrP UTR inh)
O=C1NC(Cc2ccc(Cl)cc2)COCc2cnnn2CCC1c1ccccc1 (configuration not stated)	none (no result: Yp Topo-I inh, PrP UTR inh, Mtb BioA inh)
N/C(=N\OC(=O)c1ccc([N+](=O)[O-])cc1Cl)c1ccccn1	PrP UTR inh 65 | PrP 5UTR single inconclusive
CC(C)CCCCCCCCCCCCC(=O)NCC(=O)NC1C(C)OC(Nc2ncnc3nc[nH]c23)C(O)C1O (configuration not stated)	PrP UTR inh 75 (no result: Mtb BioA inh) | PrP 5UTR single 77
COc1cc(OC)cc(C(=O)N2CCN(Cc3cccc(F)c3)CC2)c1	none (no result: TcdB inh)
CC(=O)Nc1ccc(SCC(=O)c2cc(C)n(Cc3cccs3)c2C)cc1	PrP UTR inh 61 (no result: TcdB inh) | PrP 5UTR single inactive
Nc1nc(F)nc2c1ncn2[C@@H]1O[C@H](CO)[C@@H](O)[C@H]1O	PrP UTR inh 94 | PrP 5UTR single 94
CC1OC(OC2C(O)CC(OC3C(O)CC(OC4CCC5(C)C(CCC6C5CCC5(C)C(C7=CC(=O)OC7)C(O)CC65O)C4)OC3C)OC2C)CC(O)C1O (configuration not stated)	PrP UTR inh 93.7 (no result: Mtb BioA inh) | PrP 5UTR single 85.9
CN(C)C(=O)C[C@H]1CC[C@@H]2[C@H](COC[C@H](O)CN2C(=O)C2CC2)O1	none (no result: Yp Topo-I inh, PrP UTR inh)
CC(=Nc1ccccc1)C1=C(O)C(Cc2ccc(O)cc2)NC1=O (configuration not stated)	PrP UTR inh 54 (no result: Mtb BioA inh) | PrP 5UTR single 89
CS(=O)(=O)C1=C(O)C(=O)N(c2ccccc2)C1c1ccccc1 (configuration not stated)	none (no result: TcdB inh)
Cc1ccc(S(=O)(=O)N(C)C[C@H]2OCCCC[C@@H](C)Oc3ccc(N(C)C)cc3C(=O)N([C@@H](C)CO)C[C@H]2C)cc1	none (no result: Yp Topo-I inh, PrP UTR inh)
CCCCN1CCc2c(c3ccccc3n2Cc2ccccc2)C1	none
CCN(CCO)c1ccc(Nc2cc(-c3ccc(-c4ccccc4)cc3)ncn2)cc1	none (no result: PrP UTR inh)
Cc1ccc(C(=O)O/N=C(\N)c2ccccc2)c(Cl)c1	PrP UTR inh 56 | PrP 5UTR single 55
CC(=O)Nc1ccc(SCC(=O)c2cc(C)n(-c3ccccc3F)c2C)cc1	PrP UTR inh 68 (no result: TcdB inh) | PrP 5UTR single inactive
O=C(c1ccccc1)N1CCN(C(=O)c2ccc3c(c2)OCCO3)CC1	PrP UTR inh 78 (no result: Mtb BioA inh) | PrP 5UTR single inactive
Cc1c(/C=N\NC(=O)C2COc3ccccc3O2)c2ccccc2n1C (configuration not stated)	PrP UTR inh 67.4 (no result: TcdB inh, Mtb BioA inh) | PrP 5UTR single 83.5
COCC(=O)N(C)C[C@H]1Oc2ncc(C#Cc3ccc(F)cc3)cc2C(=O)N([C@H](C)CO)C[C@@H]1C	none (no result: Yp Topo-I inh, PrP UTR inh, Mtb BioA inh)
CCN(CC)S(=O)(=O)c1ccc(N2CCCC2)c(NC(=O)CN2C(=O)NC3(CCCC3)C2=O)c1	PrP UTR inh 76.5 | PrP 5UTR single inactive
CCN1[C@@H]2c3ccc(-c4ccccc4)c(=O)n3C[C@H]1[C@H](CO)[C@H]2C(=O)NCCCN1CCOCC1	none (no result: Yp Topo-I inh, PrP UTR inh)
C/C(=C\CNc1ncnc2nc[nH]c12)CO	none
c1ccc2ncccc2c1	PrP UTR inh 63 (no result: TcdB inh) | PrP 5UTR single inactive
